# NOD2-RIPK2 inh = blocks binding of human NOD2 to RIPK2; inhibition, % at 4.98 µM; actives 0.38% (n = 360,000); CHO BLA complementation NOD2-RIPK2, CCF4 ratio; AID 624267; O43353; in the data active means inhibition above about 21%;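 further: 0% = vehicle only and 100% = reference blocker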
# ANO1 block = inhibitors of mouse TMEM16A calcium-activated chloride channel; Q8BHY3; HEK293 TMEM16A/YFP iodide influx fluorescence, ionomycin; normalized B-score (activity score, 25-100; higher = stronger inhibition) at 10 µM; actives 1.2% (n = 310,000); AID 588511;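 active means ratio plate-corrected score three or more library SD toward inhibition, starting fluorescence score within five deviations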;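 further: score derived from kinetic fluorescence span divided by baseline fluorescence per well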
# TLR4 MyD88 comp = TLR4-MyD88 interaction inhibition in cells. inhibition, % at 8.4 µM. O00206+Q99836. actives 0.18% (n = 200,000). HeLa CL3-4 TLR4/MyD88 BLA complementation, FRET ratio. AID 861; in the data active means inhibition above about 25%;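 further: 0% = vehicle and 100% = reference inhibitor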
# TMEM16A act = activators or potentiators of mouse TMEM16A chloride channel. Q8BHY3. HEK293 TMEM16A/YFP-H148Q/I152L, iodide quench fluorescence; hits give low values. B-score at 10 µM. actives 0.3% (n = 340,000). AID 623877;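 active means fluorescence-ratio B-score plate-corrected deviation score at least 3 library SD below zero, with starting fluorescence score within 5 deviations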;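 further: channel opened by trigger with iodide after compound preincubation; score built on the fluorescence ratio of max minus min over baseline; more negative score means more quench and so TMEM16A activation or potentiation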
# TLR9-MyD88 inh = inhibitors of human TLR9-MyD88 binding; inhibition, % at 4.98 µM; CHO BLA complementation TLR9-MyD88, CCF4 FRET ratio; AID 504734; actives 0.21% (n = 340,000);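 active means inhibition above the mean over all tested compounds plus 3 SD, cut at about 21% in these data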;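 further: 0% = DMSO only wells and 100% = clavulanate BLA inhibitor control wells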
# GRK2 inh = human GRK2 inhibition via aptamer displacement; bead flow cytometry, FAM-aptamer displacement from GRK2; actives 0.59% (n = 330,000); P25098; inhibition of aptamer binding, % at 10 µM;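 active means inhibition of aptamer binding above 40%, roughly 3 SD of noise, on plates passing a quality check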;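 further: median bead fluorescence of bound FAM aptamer so fluorescent compounds give negative values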
# TLR9-MyD88 conf = TLR9-MyD88 interaction inhibition, confirmation. shares compounds with TLR9-MyD88 inh. inhibition, % at 4.98 µM. CHO TLR9/MyD88 BLA complementation, CCF4 FRET ratio. actives 51% (n = 680);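 active means mean inhibition across three repeats above about 21% taken from the earlier screen, limit read from the data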;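 further: blue over green emission ratio reports constitutive TLR9 MyD88 association via BLA complementation; 0% = DMSO vehicle wells and 100% = clavulanate BLA inhibitor wells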
# BLA counter-1 = counter-screen for TLR9-MyD88 inhibitors: non-selective beta-lactamase inhibitors. shares compounds with TLR9-MyD88 inh. CHO-BLA cells, CCF4 FRET ratio, BLA reporter. inhibition, % at 4.98 µM. actives 7% (n = 680);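 active means mean inhibition above a 50% cutoff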;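 further: counterscreen of TLR9-MyD88 hits on CMV-driven BLA in CHO-K1 cells; 0% = DMSO alone and 100% = clavulanate blocking BLA; higher means less blue over green ratio so more BLA blockade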
# TLR9 CHO cytotox = CHO cell toxicity counter-screen for TLR9-MyD88 inhibitors. actives 39% (n = 680). shares compounds with TLR9-MyD88 inh. inhibition, % at 4.98 µM. AID 588336. TLR9-MyD88 CHO cells cytotoxicity, luminescence; in the data active means inhibition above about 11%
# TMEM16A reconf = reconfirmed blocker of mouse TMEM16A calcium-activated chloride channel; shares compounds with ANO1 block; HEK293 TMEM16A/YFP-H148Q, iodide quench fluorescence; ionomycin added to raise cell calcium; inhibition, % at 10 µM; actives 39% (n = 2,300);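 active means mean duplicate percent inhibition, scaled so buffer wells are 0 and the reference blocker 100, over three buffer SD above buffer mean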
# HEK293 Ca mobil = calcium mobilization counter-screen hit for TMEM16A inhibitor series; calcium response (% of ionomycin), % at 10 µM; AID 652231; actives 2% (n = 2,300); shares compounds with ANO1 block; TMEM16A/YFP HEK293, Fluo4 calcium mobilization;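 active means duplicate-averaged calcium signal over 20% of the ionomycin maximum, relative to buffer baseline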;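 further: each well's signal is peak minus trough fluorescence divided by its pre-addition baseline; 0% = buffer wells and 100% = ionomycin wells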
# YFP-HEK293 quench = parental YFP-HEK293 iodide quench counter-screen activity; shares compounds with ANO1 block; YFP ratio F(max-min)/F0 at 10 µM; 2,300 tested, under 10 active; ionomycin;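 active means yellow fluorescent protein signal ratio exceeding the buffer control mean by over 5 SD of those controls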;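 further: ratio is mean of duplicate wells from kinetic YFP trace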
# ClC-1 inh = blocks the rat ClC-1 voltage-dependent chloride channel | shares compounds with ANO1 block | CHO ClC-1-YFP, iodide influx fluorescence quench; iodide control reads 0, buffer control 100 | ratio percent, % at 10 µM | 2,300 tested, under 10 active;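 active means duplicate-mean ratio percent above the mean of iodide-only control wells, which defines zero, plus 5 of their SD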;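 further: higher percent means stronger block of ClC-1 iodide influx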
# NOD2 RIPK2 conf = confirmation of human NOD2-RIPK2 interaction inhibitors | shares compounds with NOD2-RIPK2 inh | CHO cells, NOD2-RIPK2 BLA complementation, CCF4 FRET | inhibition, % at 4.98 µM | actives 70% (n = 1,200) | AID 624370;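 active means mean inhibition across replicates above a set limit taken from the earlier primary screen, cut at about 21% in these data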;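 further: 0% = DMSO-only wells and the high end = clavulanate BLA-blocked wells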
# BLA counter-2 = hits BLA reporter in NOD2-RIPK2 inhibitor counterscreen; shares compounds with NOD2-RIPK2 inh; CHO BLA reporter, CCF4 FRET ratio; inhibition, % at 4.98 µM; actives 57% (n = 1,200); AID 624371;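 active means mean inhibition above the low-control mean inhibition plus three low-control SD, cut at about 11% in these data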;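 further: 0% = DMSO only wells and 100% = clavulanate high control wells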
# * = called active by the depositor; i = inactive; . = no result given. Shown are actives, neighbours in structure and some others; about 2.2% of the full set was active somewhere.
SMILES,NOD2-RIPK2 inh,ANO1 block,TLR4 MyD88 comp,TMEM16A act,TLR9-MyD88 inh,GRK2 inh,TLR9-MyD88 conf,BLA counter-1,TLR9 CHO cytotox,NOD2 RIPK2 conf,BLA counter-2,others
CC(C)n1cc(CN2CCN(C)C(CCO)C2)c2ccccc21 (centres undefined),-5.9,i,.,i,0.8,1.0,.,.,.,.,.,
COc1ccc(C(=O)c2sc3nc(C)cc(-c4cccs4)c3c2N)cc1OC,61.3*,i,12.1,i,41.0*,9.0,24.8*,24.8,7.9,50.0*,60.3*,
O=C(Nc1ccccc1)Nc1scc2c1c(=O)oc1ccccc12,.,i,.,.,.,2.0,.,.,.,.,.,TMEM16A reconf=i;HEK293 Ca mobil=i;YFP-HEK293 quench=-1.18;ClC-1 inh=-11.5
Cc1nc2c(OCc3ccc(OC(F)F)cc3)cccn2c1N(C)C(=O)CCC1CCCC1,-3.8,.,.,.,.,.,.,.,.,.,.,
COc1cc2c3nnc(-c4ccc(F)cc4)c-3cn(Cc3ccc(F)cc3)c2cc1OC,55.6*,i,1.7,i,24.4*,0.0,10.6,15.4,3.0,61.0*,64.1*,
CCN(CC)c1ccc2cc(S(=O)(=O)c3ccc(Cl)cc3)c(=O)oc2c1,-13.7,i,-17.8,i,-21.0,2.0,.,.,.,.,.,TMEM16A reconf=i;HEK293 Ca mobil=i;YFP-HEK293 quench=-0.171;ClC-1 inh=14.5
CCCCn1nnnc1C(c1cccc2ccccc12)N1CCN(C/C=C/c2ccccc2)CC1 (centres undefined),-10.6,.,.,.,.,.,.,.,.,.,.,
Cc1nn(CCCC(=O)Nc2sc3c(c2C#N)CCC3)c(C)c1[N+](=O)[O-],-5.1,i,-7.8,i,-3.5,0.0,.,.,.,.,.,
Cc1ccc(/C=C/C(=O)Nc2nccs2)o1,4.6,i,-1.0,i,3.9,1.0,.,.,.,.,.,
COc1ccc(Cn2nnc(C(=O)Nc3ccc(F)cc3)c2N)cc1,-2.4,i,13.1,i,6.5,19.0,.,.,.,.,.,
Cc1ccccc1-n1c(C)cc(/C=N/Nc2ccc([N+](=O)[O-])cn2)c1C,27.6*,i,23.6,i,36.6*,0.0,20.8*,24.7,10.3*,38.0*,39.9*,
S=C(Nc1ccc(N2CCOCC2)cc1)Nc1ccc2nc(-c3ccco3)c(-c3ccco3)nc2c1,4.8,i,-4.7,i,5.7,0.0,.,.,.,.,.,TMEM16A reconf=i;HEK293 Ca mobil=i;YFP-HEK293 quench=-1.07;ClC-1 inh=-38.0
O=S1(=O)CCN(Cc2cccc(Cl)c2)CC1,-7.2,i,-13.2,i,-8.9,0.0,.,.,.,.,.,
CC(=O)c1cccc(-c2ccnc3c2CC(C(=O)Nc2ccc(C(C)C)cc2)O3)c1 (centres undefined),13.7,.,.,.,.,.,.,.,.,.,.,
CC(C)NC(=O)c1sc2nc(-c3cccs3)cc(-c3cccs3)c2c1N,.,i,4.7,.,.,8.0,.,.,.,.,.,
CCCCNC(=O)COC(=O)c1c2c(nc3ccccc13)/C(=C\c1cccs1)CC2,55.4*,.,.,i,45.2*,.,46.6*,55.7*,7.7,66.4*,76.5*,
C=CCn1cc(C(=O)NCCCOCC)c(=O)c2cc(S(=O)(=O)N(CC)CC)ccc21,4.9,i,-5.3,i,-1.0,5.0,.,.,.,.,.,
COc1ccc(NC(=O)c2cc(-c3sc(NC(=O)c4ccccc4)nc3C)n(-c3ccc(Br)cc3)n2)cc1,-16.8,.,.,.,.,.,.,.,.,.,.,
CCOC(=O)c1nc(S(C)(=O)=O)ncc1Cl,21.5*,i,14.4,i,34.1*,0.0,36.8*,26.8,42.9*,56.2*,24.9*,
COc1ccc(C(=O)/C=C/c2ccc(N(C)C)cc2)c(OC)c1,59.2*,i,.,i,36.1*,5.0,29.0*,30.6,-0.1,62.4*,65.8*,
CC(C)Oc1cc(F)ccc1-c1cc(C(=O)NCc2ccccn2)[nH]n1,-4.9,.,.,.,.,.,.,.,.,.,.,
O=C(NC1CC1)C1CCN(C2CCN(C(=O)/C=C/c3ccc(F)cc3)CC2)CC1,-10.1,i,-7.0,i,-9.2,2.0,.,.,.,.,.,
O=c1c2ccccc2sn1-c1ccc(F)cc1,34.9*,.,.,i,32.0*,0.0,9.5,-0.2,57.5*,36.6*,1.7,
O=[N+]([O-])c1ccc(C2=NN(c3ccccc3)C(c3ccco3)C2)cc1 (centres undefined),41.2*,.,.,i,58.8*,.,40.3*,40.8,5.5,73.1*,68.9*,
O=S(=O)(/C=C/C=C/S(=O)(=O)c1ccccc1)c1ccccc1,86.7*,.,.,i,26.2*,.,26.8*,21.4,98.2*,76.6*,38.0*,
CN1/C(=C\C(=O)c2cncc(Br)c2)C(C)(C)c2ccccc21,13.9,i,15.9,i,21.5*,1.0,10.1,13.9,25.6*,.,.,TMEM16A reconf=22.0%*;HEK293 Ca mobil=i;YFP-HEK293 quench=-0.722;ClC-1 inh=-8.5
CCS(=O)(=O)c1ncc(Cl)c(C(=O)Nc2ccc(S(=O)(=O)N(C)c3ccccc3)cc2)n1,99.2*,i,.,i,55.4*,0.0,53.9*,50.1*,100.2*,96.3*,53.7*,
CCCCC1C(=O)N(c2ccccc2)N(c2ccc(O)cc2)C1=O (centres undefined),67.8*,i,.,i,28.7*,0.0,6.3,-0.9,81.5*,29.1*,4.1,

# Source: PubChem BioAssay
